Results from PubChem BioAssay (Tox21).
Inconclusive results are not listed. Activity calls are given as the source filed them. Unless noted, calls come from the whole dose curve; as a rule, active = well fitted curve in the direction sought with a large enough effect in the repeat runs; inconclusive = weak or mixed curves; inactive = no such curve, though single readings can be large; an effect the other way counts as inactive or inconclusive.

What was measured:
[1] = qHTS assay for small molecule agonists of the p53 signaling pathway (AID 651631; calls by dose curve; note: nearly all actives have a fitted effect of over 15% in size)
Summary of the method: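 HCT-116 cells carrying a stable p53 response element–beta-lactamase reporter were plated, rested 5 h at 37 °C, then exposed to compound in DMSO for 16 h at 37 °C; reporter activity was read as FRET substrate fluorescence after 2 h at room temperature.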

[2] = qHTS assay for small molecules that induce genotoxicity in human embryonic kidney cells expressing luciferase-tagged ATAD5 (AID 651632); note: nearly all actives have a fitted effect of over 15% in size
Summary of the method: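 DMSO vehicle served as the control. HEK293T reporter cells, 16 hr at 37C, then 30 min Amplite at room temperature; ATAD5 induction is measured as luciferase activity.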

[3] = qHTS assay for small molecule disruptors of the mitochondrial membrane potential (AID 720635)
Summary of the method: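 Mitochondrial membrane potential tracked with Mito-MPS dye, red aggregates (ex 540/em 590 nm) against green monomers (ex 490/em 535 nm). Compound treatment 1 hr at 37C, dye 30 min in HepG2.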

[4] = qHTS assay to test for compound auto fluorescence at 590 nm (red) in HepG2 cells (AID 720674)
Summary of the method: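 Red autofluorescence (Ex/Em 540/590 nm, Rose Bengal sodium equivalents) was measured in HepG2 cells, 2,000 per well in MEM plus 10% FBS, plated overnight at 37 C. Readings were taken 1 hr after adding 23 nL compound or DMSO, at 37 C and 5% CO2.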

[5] = qHTS assay to test for compound auto fluorescence at 535 nm (green) in HepG2 cells (AID 720675)
[6] = qHTS assay to test for compound auto fluorescence at 460 nm (blue) in HEK293 cells (AID 720678)
Summary of the method: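 Triamterene serves as the blue fluorophore standard. Compound signal at 405/460 nm is read in HEK293 wells (2,000 cells, 10% dialyzed FBS) after overnight treatment at 37C.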

[7] = qHTS assay to test for compound auto fluorescence at 590 nm (red) in HEK293 cells (AID 720679)
Summary of the method: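 We plated HEK293 cells in 10% dialyzed FBS medium, let them adhere for 4-5 hr, then added 23 nL compound. Overnight at 37C and 5% CO2 preceded fluorescence measurement at 540/590nm.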

[8] = qHTS assay for small molecule disruptors of the mitochondrial membrane potential - cell viability (AID 720634; calls by dose curve;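 note: human HepG2 liver cancer cells; series mostly up to about 83 µM; nearly all actives have a fitted effect of over 20% in size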)
Summary of the method: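 Viability of HepG2 cells is scored from ATP content by luminescence; cells are exposed to compound for 1 hr at 37 C and 5% CO2, then dosed with m-MPI dye before the CellTiter-Glo reagent.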

[9] = qHTS assay for small molecule agonists of the p53 signaling pathway - cell viability (AID 651633; calls by dose curve; note: series mostly up to about 83 µM; nearly all actives have a fitted effect of over 30% in size)
Summary of the method: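 Viability counter-read: CellTiter-Glo luminescence (30 min, room temperature) in the same p53RE-bla plates. These plates had been exposed to compounds for 16 h at 37 C.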

[10] = qHTS assay for small molecules that induce genotoxicity in human embryonic kidney cells expressing luciferase-tagged ATAD5 - cell viability (AID 651634; calls by dose curve; note: nearly all actives have a fitted effect of over 25% in size)
Summary of the method: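 Here HEK293T cells with the ATAD5 luciferase reporter are incubated with test compounds for 15.5 hr, and cytotoxicity is then gauged by measuring protease activity in live cells using fluorescence.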

Measured: Potency

Nc1cc(S(=O)(=O)O)ccc1O
not listed: [8] | [9] | [10]
inactive: all other assays above

O=S(=O)(O)CC(O)CCl (centres undefined)
not listed: [3] | [9] | [10]
inactive: all other assays above

O=Cc1ccc(C(=O)O)cc1
not listed: [4] | [9] | [10]
inactive: all other assays above

NCC1CCC(C(=O)Oc2ccc(CCC(=O)O)cc2)CC1 (centres undefined)
not listed: [8] | [9] | [10]
inactive: all other assays above

O=C(O)Cc1ccccc1Oc1ccc(Cl)cc1Cl
not listed: [8] | [9] | [10]
inactive: all other assays above

Cc1ccc2cccnc2c1
not listed: [2] | [3] | [8]
inactive: all other assays above

CCOC(=O)COc1ccc2c(C)c(CCN(CC)CC)c(=O)oc2c1Cl
not listed: [2] | [3] | [4]
inactive: all other assays above

CC(C)(C)OC=O
not listed: [2] | [3]
inactive: all other assays above

Cc1cc(C)c(C)c(C)c1
not listed: [3] | [9] | [10]
inactive: all other assays above

Cc1ccc(NC(N)=O)cc1
not listed: [2]
inactive: all other assays above

Cc1cc(O)c(Cl)cc1C
not listed: [2] | [3]
inactive: all other assays above

CC(=O)SC[C@@H](C)C(=O)N1CCC[C@H]1C(=O)N[C@@H](Cc1ccccc1)C(=O)O
not listed: [2] | [3] | [4]
inactive: all other assays above

Cc1nc2ccc(Cl)cc2[nH]1
not listed: [2]
inactive: all other assays above

CC(C)(C)C(=O)NCCCC(=O)O
not listed: [2] | [3] | [4]
inactive: all other assays above

CC(=O)c1c(C)cc(C(C)(C)C)cc1C
not listed: [2]
inactive: all other assays above

O=C[C@@H](O)[C@H](O)[C@H](O)CO
not listed: [3] | [9] | [10]
inactive: all other assays above

CCCCN=C(N)N=C(N)N
not listed: [2]
inactive: all other assays above

CCOC(=O)[C@H](CCc1ccccc1)N[C@H]1CS[C@H](c2cccs2)CN(CC(=O)O)C1=O
not listed: [2]
inactive: all other assays above

CC1=C(O)C(=O)CO1
not listed: [1] | [3] | [9]
inactive: all other assays above

CCOC(=O)c1ccc(N(C)C)cc1
inactive: [9] | [10] | [5] | [6] | [7]

Cc1ccccc1OCC(=O)O
not listed: [1] | [3] | [9]
inactive: all other assays above

NNC(=O)OCc1ccccc1
not listed: [1] | [8]
inactive: all other assays above

CNC(C)=O
inactive: [2] | [8] | [4] | [5] | [6] | [7]

C=CCCCCCCCCOC(C)=O
not listed: [1] | [10]
inactive: all other assays above

BrCCOc1ccccc1
not listed: [1] | [3] | [10]
inactive: all other assays above

N=C(N)N1CCc2ccccc2C1
not listed: [1] | [9]
inactive: all other assays above
